Laboratory results published in PubChem BioAssay AID1159580 (chemical genetic matrix, 2015).
Where “and” joins values, the source holds several entries; their conditions need not be identical. Equal values may be shown once. The whole screen tested about 5,500 compounds, of which about 2,000 (36%) were called active. Not shown: some 18% with an inconclusive outcome. Rule as the data show it: active = normalized growth mostly below about 0.91 (no sharp cut-off); inconclusive = no clear call, values can overlap the other calls; inactive = mostly above about 0.92. The list shows a part of the results.

Assay: chemical genetic growth profiling, strain panel (AID 1159580);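 also: tested at 20 µM; growth read once vehicle control cultures reached saturation at 30 °C; 1 = growth at the plate median or of vehicle wells; lower values mean less growth of the strain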
Details: growth OD

Measured: normalized growth

O=C1CCC(N2C(=O)c3ccccc3C2=O)C(=O)N1 (stereo unspecified)
inactive: S. cerevisiae deletion strains, locus YJR075W, strain HOC1, stronger effect = lower value 0.972 and 1.02 | S. cerevisiae deletion strains, locus YKL009W, strain mrt4, stronger effect = lower value 1.03 | S. cerevisiae deletion strains, locus YKL068W, stronger effect = lower value 0.997 | S. cerevisiae deletion strains, locus YKL085W, strain MDH1 (second series), stronger effect = lower value 1.03 | S. cerevisiae deletion strains, locus YKL085W, strain MDH1, stronger effect = lower value 1.03 | S. cerevisiae deletion strains, locus YKL160W, strain elf1, stronger effect = lower value 1 | S. cerevisiae deletion strains, locus YKL190W, strain CNB1, stronger effect = lower value 1.02 | S. cerevisiae deletion strains, locus YKR001C, strain vps1, stronger effect = lower value 0.969 | S. cerevisiae deletion strains, locus YKR026C, strain gcn3, stronger effect = lower value 1.02 | S. cerevisiae deletion strains, locus YKR091W, strain srl3, stronger effect = lower value 1.02 | S. cerevisiae deletion strains, locus YLL001W, strain dnm1, stronger effect = lower value 1.04 | S. cerevisiae deletion strains, locus YLL026W, stronger effect = lower value 1.01 | S. cerevisiae deletion strains, locus YLL041C, strain sdh2, stronger effect = lower value 1.03 | S. cerevisiae deletion strains, locus YLR027C, strain aat2, stronger effect = lower value 1 | S. cerevisiae deletion strains, locus YLR039C, strain RIC1, stronger effect = lower value 1.03 | S. cerevisiae deletion strains, locus YLR058C, strain SHM2, stronger effect = lower value 1.01 | S. cerevisiae deletion strains, locus YLR102C, strain apc9, stronger effect = lower value 0.991 | S. cerevisiae deletion strains, locus YLR113W, strain HOG1, stronger effect = lower value 0.971 | S. cerevisiae deletion strains, locus YLR221C, strain rsa3, stronger effect = lower value 1.03 | S. cerevisiae deletion strains, locus YLR258W, strain gsy2, stronger effect = lower value 1.02 | S. cerevisiae deletion strains, locus YLR262C, strain YPT6 (second series), stronger effect = lower value 1.02 | S. cerevisiae deletion strains, locus YLR262C, strain YPT6, stronger effect = lower value 1.05 | S. cerevisiae deletion strains, locus YLR268W, strain sec22, stronger effect = lower value 0.985 | S. cerevisiae deletion strains, locus YLR320W, strain mms22, stronger effect = lower value 1.03 | S. cerevisiae deletion strains, locus YLR330W, strain CHS5, stronger effect = lower value 1 | S. cerevisiae deletion strains, locus YLR342W, strain FKS1 (second series), stronger effect = lower value 0.991 | S. cerevisiae deletion strains, locus YLR342W, strain FKS1, stronger effect = lower value 1.01 | S. cerevisiae deletion strains, locus YLR357W, strain rsc2, stronger effect = lower value 0.997 | S. cerevisiae deletion strains, locus YLR370C, strain arc18, stronger effect = lower value 1.03 | S. cerevisiae deletion strains, locus YLR371W, strain rom2, stronger effect = lower value 0.983 | S. cerevisiae deletion strains, locus YLR384C, strain iki3, stronger effect = lower value 1.03 | S. cerevisiae deletion strains, locus YLR418C, strain cdc73, stronger effect = lower value 0.977 | S. cerevisiae deletion strains, locus YML016C, strain PPZ1, stronger effect = lower value 1.01 | S. cerevisiae deletion strains, locus YML032C, strain rad52, stronger effect = lower value 0.979 | S. cerevisiae deletion strains, locus YML120C, strain ndi1, stronger effect = lower value 1.04 | S. cerevisiae deletion strains, locus YML124C, strain tub3, stronger effect = lower value 0.988 | S. cerevisiae deletion strains, locus YMR058W, strain fet3, stronger effect = lower value 1.02 | S. cerevisiae deletion strains, locus YMR078C, strain ctf18, stronger effect = lower value 0.998 | S. cerevisiae deletion strains, locus YMR125W, strain sto1, stronger effect = lower value 1.01 | S. cerevisiae deletion strains, locus YMR129W, stronger effect = lower value 1.02 | S. cerevisiae deletion strains, locus YMR205C, strain PFK2, stronger effect = lower value 1.01 | S. cerevisiae deletion strains, locus YMR223W, strain ubp8, stronger effect = lower value 0.981 | S. cerevisiae deletion strains, locus YMR231W, strain pep5, stronger effect = lower value 1.01 | S. cerevisiae deletion strains, locus YMR263W, strain SAP30, stronger effect = lower value 1.02 and 1 | S. cerevisiae deletion strains, locus YMR307W, strain GAS1, stronger effect = lower value 1.01 and 0.996 | S. cerevisiae deletion strains, locus YNL067W, strain RPL9B, stronger effect = lower value 1.02 | S. cerevisiae deletion strains, locus YNL071W, strain lat1, stronger effect = lower value 1.03 | S. cerevisiae deletion strains, locus YNL128W, strain TEP1, stronger effect = lower value 1.02 | S. cerevisiae deletion strains, locus YNL153C, strain GIM3, stronger effect = lower value 1.02 | S. cerevisiae deletion strains, locus YNL175C, strain NOP13, stronger effect = lower value 0.997 | S. cerevisiae deletion strains, locus YNL183C, strain NPR1, stronger effect = lower value 0.927 | S. cerevisiae deletion strains, locus YNL197C, strain WHI3, stronger effect = lower value 0.986 | S. cerevisiae deletion strains, locus YNL209W, strain ssb2, stronger effect = lower value 1.02 | S. cerevisiae deletion strains, locus YNL224C, strain SQS1, stronger effect = lower value 0.991 | S. cerevisiae deletion strains, locus YNL233W, strain BNI4, stronger effect = lower value 1.02 | S. cerevisiae deletion strains, locus YNL248C, strain rpa49, stronger effect = lower value 0.957 | S. cerevisiae deletion strains, locus YNL250W, strain rad50, stronger effect = lower value 1 | S. cerevisiae deletion strains, locus YNL271C, strain bni1, stronger effect = lower value 0.986 | S. cerevisiae deletion strains, locus YNL298W, strain CLA4, stronger effect = lower value 1 | S. cerevisiae deletion strains, locus YNL307C, strain MCK1, stronger effect = lower value 0.987 | S. cerevisiae deletion strains, locus YNL322C, strain KRE1 (second series), stronger effect = lower value 1.02 | S. cerevisiae deletion strains, locus YNL322C, strain KRE1, stronger effect = lower value 1.01 | S. cerevisiae deletion strains, locus YNR049C, strain mso1, stronger effect = lower value 1.01 | S. cerevisiae deletion strains, locus YNR052C, strain pop2, stronger effect = lower value 0.991 | S. cerevisiae deletion strains, locus YOL006C, strain TOP1, stronger effect = lower value 1.01 | S. cerevisiae deletion strains, locus YOL012C, strain htz1 0.819 | S. cerevisiae deletion strains, locus YOL147C, strain pex11, stronger effect = lower value 0.989 | S. cerevisiae deletion strains, locus YOR001W, strain rrp6, stronger effect = lower value 1.01 | S. cerevisiae deletion strains, locus YOR061W, strain CKA2, stronger effect = lower value 1.02 | S. cerevisiae deletion strains, locus YOR069W, strain VPS5, stronger effect = lower value 1.01 | S. cerevisiae deletion strains, locus YOR070C, strain gyp1, stronger effect = lower value 1.02 | S. cerevisiae deletion strains, locus YOR080W, strain dia2, stronger effect = lower value 1.02 | S. cerevisiae deletion strains, locus YOR083W, strain WHI5 (second series), stronger effect = lower value 1.01 | S. cerevisiae deletion strains, locus YOR083W, strain WHI5, stronger effect = lower value 1.01 | S. cerevisiae deletion strains, locus YOR106W, strain vam3, stronger effect = lower value 1.01 | S. cerevisiae deletion strains, locus YOR136W, strain idh2, stronger effect = lower value 0.981 | S. cerevisiae deletion strains, locus YOR144C, strain elg1, stronger effect = lower value 0.998 | S. cerevisiae deletion strains, locus YOR184W, strain ser1, stronger effect = lower value 0.981 | S. cerevisiae deletion strains, locus YOR231W, strain MKK1, stronger effect = lower value 0.976 | S. cerevisiae deletion strains, locus YOR265W, strain rbl2, stronger effect = lower value 1.01 | S. cerevisiae deletion strains, locus YOR270C, strain vph1, stronger effect = lower value 1.04 | S. cerevisiae deletion strains, locus YOR290C, strain snf2, stronger effect = lower value 1.01 | S. cerevisiae deletion strains, locus YOR316C, strain cot1, stronger effect = lower value 0.997 | S. cerevisiae deletion strains, locus YPL051W, strain arl3, stronger effect = lower value 1 | S. cerevisiae deletion strains, locus YPL055C, strain LGE1, stronger effect = lower value 1.05 | S. cerevisiae deletion strains, locus YPL078C, strain atp4, stronger effect = lower value 1.01 | S. cerevisiae deletion strains, locus YPL106C, strain sse1, stronger effect = lower value 1.03 | S. cerevisiae deletion strains, locus YPL240C, strain hsp82, stronger effect = lower value 1.02 | S. cerevisiae deletion strains, locus YPL241C, strain CIN2, stronger effect = lower value 1.01 | S. cerevisiae deletion strains, locus YPL256C, strain CLN2, stronger effect = lower value 0.968 | S. cerevisiae deletion strains, locus YPR119W, strain clb2, stronger effect = lower value 0.979 | S. cerevisiae deletion strains, locus YPR141C, strain kar3, stronger effect = lower value 0.988 | S. cerevisiae deletion strains, locus YPR163C, strain tif3, stronger effect = lower value 0.998 | S. cerevisiae deletion strains, locus YPR167C, strain met16, stronger effect = lower value 0.99 | S. cerevisiae deletion strains, strain wtn01, stronger effect = lower value 0.983 | S. cerevisiae strains, strain wild type, stronger effect = lower value 1.01
